Source: paper PMC5540273 (PLoS ONE, 2017)
Values joined by “and” are separate entries in the source; they are usually repeats but may differ in a detail not shown here. Equal values may be shown once. Read-outs that look alike come from different tables or passages of the source.

Tests used:
[1] = system: NEK3; conditions: concentration: 1 μM, replicates: in singlicate, n = 1
[2] = system: NEK4; conditions: concentration: 1 μM, replicates: in singlicate, n = 1
[3] = system: NEK5; conditions: concentration: 1 μM, replicates: in singlicate, n = 1
[4] = system: NEK6; conditions: concentration: 1 μM, replicates: in singlicate, n = 1
[5] = system: NEK7; conditions: concentration: 1 μM, replicates: in singlicate; n = 1
[6] = system: NEK9; conditions: concentration: 1 μM, replicates: in singlicate, n = 1
[7] = system: T1, NIK; conditions: concentration: 1 μM, replicates: in singlicate, n = 1
T1 construct: gene MAP3K14

[8] = system: T2, NIM1; conditions: concentration: 1 μM, replicates: in singlicate; n = 1
T2 construct: gene MGC42105

[9] = system: NLK; conditions: concentration: 1 μM, replicates: in singlicate, n = 1
[10] = system: T3, OSR1; conditions: concentration: 1 μM, replicates: in singlicate, n = 1
T3 construct: gene OXSR1
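Also: KINOMEscan kinase panel screen.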

| Compound | %Inh [1] [%] | %Inh [2] [%] | %Inh [3] [%] | %Inh [4] [%] | %Inh [5] [%] | %Inh [6] [%] | %Inh [7] [%] | %Inh [8] [%] | %Inh [9] [%] | %Inh [10] [%] | %Inh ([1]; 1 µM) | %Inh ([2]; 1 µM) | %Inh ([3]; 1 µM) | %Inh ([4]; 1 µM) | %Inh ([6]; 1 µM) | %Inh ([7]; 1 µM) | %Inh ([9]; 1 µM) | %Inh ([10]; 1 µM) |
| --- | --- | --- | --- | --- | --- | --- | --- | --- | --- | --- | --- | --- | --- | --- | --- | --- | --- | --- |
| Cc1cccc(-c2nc(Nc3ccc4[nH]nnc4c3)c3ccccc3n2)n1 [GW867587] | 22 | 0 | 2 | 0 | 0 | 0 | 21 | 0 | 0 | 0 |  |  |  |  |  |  |  |  |
| Cl.c1ccc(Cn2ncc3cc(Nc4ncnc5ccccc45)ccc32)cc1 [GW273749] | 2 | 0 | 18 | 0 | 1 | 15 | 0 | 3 | 0 | 10 |  |  |  |  |  |  |  |  |
| Fc1cccc(COc2ccc(Nc3ncnc4nn5ccccc5c34)cc2Cl)c1 [GW689066] | 0 | 0 | 0 | 0 | 0 | 4 | 0 | 13 | 7 | 3 |  |  |  |  |  |  |  |  |
| C[C@@H]1CCN(C(=O)CO)C[C@@H]1N(C)c1ncnc2[nH]ccc12 | 38 | 0 | 1 | 0 | 0 | 0 | 0 | 0 | 100 | 0 |  |  |  |  |  |  |  |  |
| O=C(Nc1n[nH]c2nc(-c3ccco3)c(Br)cc12)c1ccc(CN2CCCC2)cc1.O=C(O)[C@H](O)[C@@H](O)C(=O)O [SB-742352] | 0 | 0 | 0 | 0 | 10 | 0 | 0 | 0 | 0 | 0 |  |  |  |  |  |  |  |  |
| COc1ccc(Nc2nccc(N3CCC(NC(=O)c4cccc(NC(C)=O)c4)C3)n2)cc1 (stereo not drawn) [GSK1379732] | 11 | 0 | 25 | 0 | 0 | 13 | 28 | 47 | 12 | 7 |  |  |  |  |  |  |  |  |
| O=C(c1ccc(-c2cc(-c3c[nH]nc3-c3ccccn3)ccn2)cc1)N1CCCC1 [GW792479] | 35 | 0 | 0 | 28 | 0 | 0 | 0 | 4 | 0 | 0 |  |  |  |  |  |  |  |  |
| Nc1nc(-c2cccnc2)c(-c2ccnc3ccccc23)s1 [GW684083] | 2 | 20 | 0 | 0 | 0 | 4 | 29 | 66 | 9 | 11 |  |  |  |  |  |  |  |  |
| COc1ccc(Nc2nccc(N3CCC(NC(=O)Nc4ccc5c(c4)OCO5)C3)n2)cc1 (stereo not drawn) [GSK1379745] | 0 | 3 | 25 | 7 | 3 | 0 | 1 | 22 | 0 | 12 |  |  |  |  |  |  |  |  |
| Fc1ccc(Nc2nccc(-c3c(-c4ccc(Cl)cc4)nn4ncccc34)n2)cc1F [GW829058] | 11 | 8 | 13 | 21 | 0 | 5 | 43 | 34 | 70 | 28 |  |  |  |  |  |  |  |  |
| Oc1ccc2ncnc(Nc3ccc(OCc4ccccc4)cc3)c2c1 [GI262866] | 0 | 0 | 7 | 0 | 1 | 10 | 8 | 7 | 7 | 0 |  |  |  |  |  |  |  |  |
| FC(F)(F)c1cc(Nc2nccc(-c3c(-c4ccc(Cl)cc4)nn4ncccc34)n2)ccc1Cl [GW829351] | 2 | 0 | 0 | 0 | 0 | 0 | 4 | 0 | 29 | 0 |  |  |  |  |  |  |  |  |
| Nc1nc(-c2ccc3c(N)n[nH]c3c2)cc(N2CCCCC2)n1 [GSK2228768] | 0 | 3 | 4 | 0 | 0 | 0 | 0 | 0 | 0 | 7 |  |  |  |  |  |  |  |  |
| Nc1nc(-c2ccc3c(N)n[nH]c3c2)cc(N2CCC[C@@H](C(=O)Nc3ccccc3)C2)n1.O=C(O)C(F)(F)F.O=C(O)C(F)(F)F [GSK2288359] | 2 | 0 | 13 | 0 | 0 | 15 | 0 | 8 | 0 | 3 |  |  |  |  |  |  |  |  |
| CNc1nccc(-c2c(-c3ccc(F)cc3)ncn2C2CCN(C)CC2)n1 [SB-222903] | 17 | 0 | 0 | 0 | 0 | 0 | 31 | 0 | 83 | 0 |  |  |  |  |  |  |  |  |
| COc1ccc(NC(=O)c2ccc(-c3cc(-c4nnc(C)o4)ccc3C)cc2)cc1 [GW595885] | 5 | 19 | 4 | 0 | 0 | 0 | 0 | 20 | 10 | 14 |  |  |  |  |  |  |  |  |
| COc1ccc(-c2nc3n(c2-c2ccncc2)CCC3)cc1 [SKF-104493] |  |  |  |  | 0 |  |  | 19 |  |  | 19% and 0% | 19% and 0% | 0% and 16% | 5% and 0% | 0% and 23% | 0% and 6% | 28% and 64% | 2% and 0% |
| Clc1ccc(-c2cc(-c3c[nH]nc3-c3ccccn3)ccn2)cc1 [GW681251] | 3 | 8 | 36 | 0 | 0 | 2 | 30 | 16 | 11 | 2 |  |  |  |  |  |  |  |  |
| Fc1cccc(COc2ccc(Nc3ncnc4sc(-c5ccc[nH]5)cc34)cc2Cl)c1 [GW707818] | 1 | 0 | 31 | 0 | 0 | 17 | 0 | 14 | 23 | 0 |  |  |  |  |  |  |  |  |
| C[C@H]1CC[C@@H](C(=O)Nc2ccccc2)CN1c1cc(-c2ccc3c(N)n[nH]c3c2)nc(N)n1 [GSK2283293] | 1 | 1 | 0 | 0 | 0 | 7 | 0 | 12 | 0 | 11 |  |  |  |  |  |  |  |  |
| CCn1c(-c2ccncc2)nc2cnccc21 [SB-735216] | 14 | 8 | 0 | 6 | 6 | 0 | 15 | 25 | 4 | 15 |  |  |  |  |  |  |  |  |
| Cc1cc(N2CCC(NS(=O)(=O)c3ccc(F)cc3)CC2)nc(Nc2cccc(C#N)c2)n1.O=C(O)C(F)(F)F [GSK1653537] | 0 | 0 | 0 | 0 | 0 | 0 | 0 | 18 | 35 | 6 |  |  |  |  |  |  |  |  |
| CS(=O)(=O)CCNCc1ccc(-c2ccc3ncnc(Nc4ccc(OCc5ccccc5)c(Cl)c4)c3c2)o1.Cl [GW574783] | 0 | 5 | 0 | 0 | 0 | 0 | 100 | 0 | 12 | 0 |  |  |  |  |  |  |  |  |
| COC(=O)c1c(-c2ccccc2)c2cc(Cl)ccc2c(=O)n1Cc1ccc(S(C)(=O)=O)cc1 | 4 | 0 | 0 | 2 | 0 | 0 | 0 | 0 | 0 | 0 |  |  |  |  |  |  |  |  |
| Cc1ccc(C)c(NC(=O)NCCNc2ccnc(Nc3ccc(F)cc3)n2)c1 [GSK1379878] | 0 | 0 | 3 | 0 | 0 | 9 | 10 | 0 | 0 | 0 |  |  |  |  |  |  |  |  |
| O=C(Nc1ccccc1)Nc1ccc(Oc2ccc3nccn3n2)cc1 | 8 | 0 | 20 | 0 | 0 | 0 | 0 | 0 | 2 | 0 |  |  |  |  |  |  |  |  |
| Nc1n[nH]c2nnc(-c3ccccc3)cc12 [SB-517389] | 29 | 21 | 27 | 0 | 0 | 7 | 0 | 15 | 36 | 0 |  |  |  |  |  |  |  |  |
| CC(=O)Nc1n[nH]c2ncc(-c3ccccc3)cc12 [SB-548492] | 20 | 25 | 5 | 8 | 19 | 7 | 3 | 100 | 24 | 9 |  |  |  |  |  |  |  |  |
| Cn1cc(-c2ccc3c(c2)CCN3C(=O)Cc2cccc(C(F)(F)F)c2)c2c(N)ncnc21 [GSK2606414] | 0 | 7 | 0 | 0 | 11 | 8 | 0 | 5 | 0 | 12 |  |  |  |  |  |  |  |  |
| CN1CCC(n2cnc(-c3ccc(F)cc3)c2-c2ccnc(NC3CCNCC3)n2)CC1 [SB-229482] | 9 | 0 | 0 | 12 | 1 | 21 | 0 | 54 | 52 | 0 |  |  |  |  |  |  |  |  |
